Experimental data as given in PubChem BioAssay AID1347416 (National Center for Advancing Translational Sciences (NCATS), 2020).
Hit rate of the full screen: of about 4,100 compounds, about 1,600 (39%) were called active. Inconclusive results (about 25%) are left out. The call rests on the fitted dose curve; in most records, active means well fitted inhibition curve with a large enough effect; inconclusive means small, poorly fitted or top-dose-only effect; inactive means no such curve, though single readings can be large or run the other way. Some of the results follow.

assay: qHTS Validation assay for Inhibitors of Plasmodium falciparum Dd2 growth in vitro; further: nearly all actives have a fitted effect of over 70% in size; conditions: P. falciparum Dd2 in RBCs, SYBR Green growth, 72 h; series mostly up to 28.7 µM; activity change, negative = inhibition: at the top concentration
Outline: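 P. falciparum Dd2-infected red blood cells (2.5% hematocrit, 0.3% parasitemia) grown 72 h at 37 °C under 5% O2 with compounds in a titration, 29 uM to 0.5 nM final. Growth read as SYBR Green-1 fluorescence after ~16 h lysis; artesunate 300 nM as positive control.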
On the % scale 0 is the no-effect control and ±100 the full control effect; potency means the concentration at half of the fitted maximal effect.

| Compound | activity change, negative = inhibition | Potency |
| --- | --- | --- |
| COc1cc(O)c(C(CCN2CCCC(C)C2)c2cc(OC)c(OC)c(OC)c2)c(OC)c1 (stereo not given) |  | 1.88 µM (active) |
| Cc1cccc(OCCSc2nc3ccc(NC(=O)c4cccs4)cc3s2)c1 |  | 9.44 µM (active) |
| COc1ccc(C2=C(Nc3ccccc3)c3ccccc3C2=O)cc1 |  | 9.44 µM (active) |
| COc1ccc(-n2nc(C3CCN([S+](=O)([O-])c4cccc(C(F)(F)F)c4)CC3)[nH]c2=O)cc1 | 0% (inactive) |  |
| O=C(c1cc(-c2ccccc2)n[nH]1)N1CCCC(Cc2noc(-c3cnccn3)n2)C1 (stereo not given) | 1.43% (inactive) |  |
| Cc1nc(-c2cccc(Cl)c2)n(CC(=O)NCc2ccc(F)cc2)c(=O)c1CCO | 28.7% (inactive) |  |
| CCN(CC)CCn1c(=N)n(CC(O)COc2ccccc2C)c2ccccc21 (stereo not given) |  | 3.35 µM (active) |
| Cc1ccc(C)c(NC(=O)CN(C)C(=O)c2ccc(-c3cccc(C(F)(F)F)c3)o2)c1 |  | 2.11 µM (active) |
| O[C@H]1CC[C@@H](Cc2cc(COc3ccccc3)on2)O[C@@H]1CNCc1cccc(Cl)c1 |  | 2.11 µM (active) |
| CCOc1ccc2nc(N3CCN(C(=O)C(C)C)CC3)sc2c1 | -11.4% (inactive) |  |
| Cc1cc(Cl)ccc1-c1ccc(CNC2CN(C(=O)OC(C)(C)C)C2)cc1 | 37% (inactive) |  |
| CC(C(=O)N1CCCN(c2cc(-c3ccc(Cl)cc3)[nH]n2)CC1)c1ccccc1 (stereo not given) | -15.7% (inactive) |  |
| CC1CCN(C(=O)C[C@@H]2c3nc(NC(=O)c4cccc(F)c4)sc3C[C@@H]3[C@](C)(CO)[C@H](O)CC[C@]32C)CC1 |  | 10.6 µM (active) |
| COc1cccc(NC(=O)c2ccc3c(c2)NC(C)(CCCCN2CCOCC2)CO3)c1 (stereo not given) | 2.98% [at 43.1 µM] (inactive) |  |
| COc1ccc(C(=O)Nc2cccc(-c3nnc4n3CCCC4)c2)cc1F | -19% (inactive) |  |
| CC(=O)N1CCN([C@H]2[C@@H]3OC[C@@H](O3)[C@@H](NC(=O)Nc3ccc(F)cc3)[C@@H]2O)CC1 | 41.4% [at 43.1 µM] (inactive) |  |
| O=C1NC2(CCN(C(=O)c3cccnc3)CC2)Oc2ccccc21 | 34.6% [at 43.1 µM] (inactive) |  |
| CCc1c(C)c2ccc(O)c(CN3CCN(c4ccccc4)CC3)c2oc1=O |  | 2.37 µM (active) |
| CC(C)CN(CCNC(=O)c1cc(-c2ccc(Cl)s2)nc2ccccc12)CC(C)C |  | 7.5 µM (active) |
| CN(c1ccccc1)c1cc(=O)c2ccnc(-c3ccncc3)c2o1 | 7.74% [at 43.1 µM] (inactive) |  |

| Compound | activity change, negative = inhibition | Potency |
| --- | --- | --- |
| Cc1ccccc1OCC(=O)Nc1ccccc1C(=O)OCc1cc(=O)n2ccsc2n1 | 39% (inactive) |  |
| Cc1cccnc1CNC[C@H]1O[C@@H]2C[C@@H](CC(=O)N3CCOCC3)O[C@@H]2[C@@H]1O | 0% [at 43.1 µM] (inactive) |  |
| Cc1ccc(-c2nn(-c3ccccc3)cc2CSC(=N)N)cc1 | -29.1% (inactive) |  |
| O=C(Cc1ccc(O)cc1)N1CC(CNc2ccccc2)C2(C1)CN(c1ccccc1)C2 (stereo not given) |  | 0.243 µM (active) |
| CCOc1nc(N=C(N)N)nc2c(C)cccc12 |  | 10.6 µM (active) |
| CCN(CC)CCNC(=O)c1ccc(NC(=O)c2cn(-c3ccc(F)cc3)nc2-c2cccc(OC)c2)cc1 |  | 9.44 µM (active) |
| CCCc1nc2nc(C)c(NS(=O)(=O)c3ccc(F)cc3)c(=O)n2[nH]1 | 15.8% (inactive) |  |
| O=C(Nc1ccccc1)N[C@H]1[C@H](O)[C@@H](Oc2ccccc2)[C@@H]2OC[C@H]1O2 | -7.12% [at 43.1 µM] (inactive) |  |
| CC(C)c1cccc(NC(=O)c2ccc(CN3C(=O)NC4(CCOCC4)C3=O)cc2)c1 | -0.362% (inactive) |  |
| OC(CNCC(c1ccco1)N1CCCCC1)c1ccccc1 (stereo not given) |  | 5.96 µM (active) |
| COc1ccc(-c2cc(-c3cccc(NC(C)=O)c3)cn3cncc23)cn1 |  | 21.7 µM (active) |
| COc1cc(Cl)c(C)cc1NC(C)C(=O)Nc1cc(C(F)(F)F)ccc1N1CCOCC1 (stereo not given) |  | 0.422 µM (active) |
| CCOc1ccc(NC(=O)CN2C(=O)NC(C)(c3ccc(OC(F)F)cc3)C2=O)cc1 (stereo not given) |  | 9.44 µM (active) |
| O=C(Cc1c[nH]c2ncc(-c3ccc(Cl)cc3)cc12)NCc1cccnc1 |  | 1.72 µM (active) |
| CC(C)NC(=O)N1CCCC(Cn2c(C3CC3)nc3cccnc32)C1 (stereo not given) | 6.13% (inactive) |  |
| O=S(=O)(c1ccccc1)N1CCCC(Cc2noc(-c3ccncc3)n2)C1 (stereo not given) | 39.4% (inactive) |  |
| Cc1cc(NCc2ccco2)nc2cc(O)ccc12 |  | 6.68 µM (active) |
| O=C(Nc1ccc(F)c(F)c1)c1ccc(=O)n(Cc2ccc(F)cc2)c1 | 3.37% (inactive) |  |
| CCOC(=O)c1cn(CC)c2c(ccc3ccccc32)c1=O | 20.8% (inactive) |  |
| CC(=O)Nc1ccc(NS(=O)(=O)c2cc(Br)cc3c2N(C(=O)C2CC2)CC3)cc1 | 25.6% (inactive) |  |

| Compound | activity change, negative = inhibition | Potency |
| --- | --- | --- |
| ClC(Cl)(Cl)c1nc2ccccc2n2nncc12 |  | 2.11 µM (active) |
| c1csc(-c2ccnc(N[C@H]3CO[C@H]4[C@@H]3OC[C@@H]4NCC3CCCCC3)n2)c1 |  | 12.2 µM (active) |
| CN(Cc1ccccc1)Cc1ccccc1OCC(O)CN1CCCCC1 (stereo not given) |  | 1.5 µM (active) |
| O=C(Cc1cccs1)NC1CCN(c2cc(C(F)(F)F)ncn2)CC1 | 10% (inactive) |  |
| Cc1ccc(CNC(=O)CCc2c(C)nc3nc(C)nn3c2C)cc1 | 11.6% (inactive) |  |
| COc1ccc(CNc2ncnc3c2cnn3-c2ccc(C)c(C)c2)cc1 | 38.6% (inactive) |  |
| CN(C)c1cc(=O)c2ccnc(-c3ccccc3F)c2o1 | 0% [at 57.5 µM] (inactive) |  |
| CC1=C(CC(=O)c2ccc(Cl)cc2)C(=O)c2ccccc2C1=O |  | 0.211 µM (active) |
| Cc1ccc(CN2CCc3nc(C(=O)Nc4cccnc4)oc3CC2)cc1 | -9.16% [at 43.1 µM] (inactive) |  |
| CCN1CCCC(c2nc3ccc(F)cc3c(=O)[nH]2)C1 (stereo not given) | -2.32% [at 43.1 µM] (inactive) |  |
| COc1ccc(S(=O)(=O)N2CCN(C(=S)NCC3CCCO3)CC2)cc1OC (stereo not given) |  | 6.68 µM (active) |
| COc1ccccc1-c1cc(C(=O)N2CCN(S(=O)(=O)c3ccc(C)cc3)CC2)[nH]n1 |  | 7.5 µM (active) |
| COc1cc(C(=O)Nc2ccccc2OCc2cc(=O)n3cc(C)sc3n2)cc(OC)c1OC | 29.8% (inactive) |  |
| O=C(Nc1ccc2c(N3CCCC3)ncnc2c1)c1cccc(F)c1 |  | 4.73 µM (active) |
| CC1CCc2cc(F)ccc2N1C(=O)CSc1nnc2c(n1)[nH]c1ccc(F)cc12 (stereo not given) |  | 8.41 µM (active) |
| O=C(NCc1ccc(N2CCCC2)cc1)C1CCCN(c2cnn(Cc3ccccc3)c(=O)c2)C1 (stereo not given) |  | 10.6 µM (active) |
| CC(OC(=O)c1ccc(OCC2CCCO2)cc1)C(=O)N(C)Cc1ccccc1 (stereo not given) | -9.4% (inactive) |  |
| O=C1NC(=NC2CCCCC2)C2(CCCN([S+](=O)([O-])c3ccccc3)C2)N1c1cccnc1 (stereo not given) | -14.7% (inactive) |  |
| CCOc1ccc(C(=O)Nc2cccc(-c3nnc4n3CCCC4)c2)cc1 | -14.3% (inactive) |  |
| C=CCN(Cc1ccccc1OCC)C(=O)c1ccc(N(C)S(C)(=O)=O)cc1 | 4.22% (inactive) |  |
